# Compound activity: PubChem BioAssay, Center for Chemical Genomics, University of Michigan
# Many of the other results were omitted from the sample, so hits are more common in it than they were.
# Dicer processing: inhibitors of Dicer pre-microRNA processing, primary screen, biochemical, cat-ELCCA, chemiluminescence; cat-ELCCA pre-miR-21 Dicer processing; hits give high values; AID 1347074, 2019; actives 6% (n = 47,000); Endoribonuclease Dicer (Homo sapiens), Q9UPY3; z-score at 25 µM; in the data active means z-score above about 3, passing the limit was not always enough;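 further: higher signal means more uncleaved substrate so more Dicer inhibition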
# Target sequence (Q9UPY3 whole entry, looked up): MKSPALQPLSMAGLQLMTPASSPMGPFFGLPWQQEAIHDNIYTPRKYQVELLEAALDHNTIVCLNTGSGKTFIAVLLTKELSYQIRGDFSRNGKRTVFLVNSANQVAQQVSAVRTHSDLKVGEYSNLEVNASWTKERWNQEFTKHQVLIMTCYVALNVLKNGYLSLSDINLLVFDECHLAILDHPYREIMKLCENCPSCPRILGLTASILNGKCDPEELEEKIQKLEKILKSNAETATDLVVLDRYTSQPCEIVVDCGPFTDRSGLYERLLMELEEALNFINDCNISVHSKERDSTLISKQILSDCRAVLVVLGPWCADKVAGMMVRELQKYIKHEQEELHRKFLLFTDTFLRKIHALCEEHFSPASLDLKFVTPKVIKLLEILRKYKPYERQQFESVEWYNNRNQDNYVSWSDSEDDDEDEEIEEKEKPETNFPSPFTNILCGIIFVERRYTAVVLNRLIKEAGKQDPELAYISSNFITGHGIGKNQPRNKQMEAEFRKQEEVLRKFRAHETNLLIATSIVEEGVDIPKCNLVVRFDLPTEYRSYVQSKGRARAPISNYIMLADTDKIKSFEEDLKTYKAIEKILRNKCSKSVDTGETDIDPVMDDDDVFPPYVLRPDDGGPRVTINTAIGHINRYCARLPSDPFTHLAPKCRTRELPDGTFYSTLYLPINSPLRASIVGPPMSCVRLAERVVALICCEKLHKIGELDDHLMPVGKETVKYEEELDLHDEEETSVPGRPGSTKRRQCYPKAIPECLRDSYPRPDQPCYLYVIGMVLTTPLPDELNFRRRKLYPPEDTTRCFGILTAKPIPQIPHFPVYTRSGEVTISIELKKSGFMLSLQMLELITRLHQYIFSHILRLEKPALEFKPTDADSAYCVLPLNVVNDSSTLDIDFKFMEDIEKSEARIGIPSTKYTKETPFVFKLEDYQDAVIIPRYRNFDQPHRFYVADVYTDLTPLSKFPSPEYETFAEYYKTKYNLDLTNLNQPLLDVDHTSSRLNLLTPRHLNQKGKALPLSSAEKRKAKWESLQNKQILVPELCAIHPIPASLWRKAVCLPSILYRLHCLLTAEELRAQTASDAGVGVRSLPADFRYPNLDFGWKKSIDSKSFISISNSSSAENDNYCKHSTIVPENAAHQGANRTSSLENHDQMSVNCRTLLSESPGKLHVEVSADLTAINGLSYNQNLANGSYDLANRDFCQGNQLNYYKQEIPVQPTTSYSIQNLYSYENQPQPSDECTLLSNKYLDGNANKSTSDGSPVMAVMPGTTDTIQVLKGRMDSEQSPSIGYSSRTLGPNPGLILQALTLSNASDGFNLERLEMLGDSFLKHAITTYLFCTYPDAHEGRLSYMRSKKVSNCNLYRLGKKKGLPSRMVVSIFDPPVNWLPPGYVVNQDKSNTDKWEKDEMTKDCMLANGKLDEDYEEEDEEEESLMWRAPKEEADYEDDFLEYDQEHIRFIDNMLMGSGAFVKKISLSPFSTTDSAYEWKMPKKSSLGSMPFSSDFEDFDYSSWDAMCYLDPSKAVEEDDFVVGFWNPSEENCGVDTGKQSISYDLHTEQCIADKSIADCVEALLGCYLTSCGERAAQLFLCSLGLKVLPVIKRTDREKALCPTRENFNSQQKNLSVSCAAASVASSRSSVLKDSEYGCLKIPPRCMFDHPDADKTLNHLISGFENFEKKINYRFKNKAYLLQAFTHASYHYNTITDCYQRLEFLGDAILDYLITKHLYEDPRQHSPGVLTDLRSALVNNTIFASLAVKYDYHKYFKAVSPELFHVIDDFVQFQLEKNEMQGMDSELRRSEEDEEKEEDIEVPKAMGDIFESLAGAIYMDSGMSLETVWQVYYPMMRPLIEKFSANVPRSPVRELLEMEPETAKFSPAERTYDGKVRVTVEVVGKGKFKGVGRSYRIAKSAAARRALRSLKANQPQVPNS
# Hits are given with their value; n = inactive.
SMILES,Dicer processing
COc1cccc2c1OC(c1cccnc1)N1N=C(c3ccccc3O)CC21 (centres undefined),n
Cc1cc(C)nc(N2N=C(CSc3ccc(Cl)cc3)CC2=O)n1,n
COc1ccccc1CNc1nc2ccccc2n1C,3.8
COC(=O)c1ccc2nsnc2c1,3.81
Cc1ccc(C(=O)Oc2ccc3oc(=O)sc3c2)cc1,5.1
O=C(O)COc1ccc2oc3ccccc3c(=O)c2c1,n
O=C(NNC(=S)NCC1CC1)C1CC1,3.41
N=C1SCCN1CC(=O)c1ccc(Cl)c(Cl)c1,n
COc1ccc(NC(=O)C2=Cc3cccc(OC)c3OC2)cc1,3.8
CC(C)Cc1ccc(C(C)/C(N)=N/O)cc1 (centres undefined),n
O=C1C(=O)N(Cc2ccc(Cc3ccc(CN4C(=O)C(=O)c5ccccc54)cc3)cc2)c2ccccc21,n
Cc1cccc(C2N3CC4(C)CN2CC(C)(C3)C4)c1 (centres undefined),n
CSC1=N/C(=C\c2ccc(Cl)cc2)C(=O)N1Cc1ccc(Cl)cc1,n
O=C(O)c1cc(-c2cc(Cl)ccc2Cl)nc2ccccc12,n
Cc1nnc(SCc2nc(-c3ccc(Cl)cc3)no2)n1-c1ccccc1,n
COc1ccc(OCC(F)(F)F)c(C(=O)Nc2cccnc2)c1,n
NC(=O)c1c(NC(=O)c2ccc(F)cc2)sc2c1CCCC2,n
Cc1nc(SCC(=O)C(C)(C)C)[nH]c(=O)c1CCC(C)C,n
c1ccc(C2Oc3ccccc3C3CC(c4cccs4)=NN32)nc1 (centres undefined),n
Cc1ccc(Cn2c(=O)oc3ccccc32)cc1,n
CC(C)S(=O)(=O)c1csc(NC(=O)Nc2c(Cl)cc(Cl)cc2Cl)c1Cl,n
O=S(=O)(c1ccc2ccccc2c1)N1CCN(Cc2ccc3c(c2)OCO3)CC1,6.6
Cc1[nH]c(C)c2c(=O)n(Cc3ccccc3Cl)ncc12,n
Cc1ccc(C)c(Nc2n[nH]c(=S)s2)c1,4.6
Cc1ccc(N2CC34C=CC(O3)C(C(=O)O)C4C2=O)cc1 (centres undefined),n
SMILES,Dicer processing
COc1ccc(Nc2nc3ccccc3c(=O)s2)cc1,n
Cc1c(C)c(C)c(CSCc2n[nH]c(=S)n2-c2ccc(F)cc2)c(C)c1C,n
O=C(NCc1ccccc1)C1CCC(C(=O)NCc2ccccc2)N1 (centres undefined),n
CCC1(c2cccc(OC(=O)Nc3ccc(OC(F)(F)F)cc3)c2)CCCCN(C)C1=O (centres undefined),3.8
O=C1CC(Cc2ccc(Cl)cc2)C(=O)N1c1ccccn1 (centres undefined),n
CC(Oc1ccc(Cl)cc1Cl)/C(N)=N/O (centres undefined),n
C=CCn1c(CCCO)nc2ccccc21,n
Cc1nnc2n1NC(c1ccc(F)cc1)C(C(=O)Nc1ccc(Br)cc1Cl)S2 (centres undefined),3.38
O=C(CSc1nnc(-c2ccccc2)o1)OCc1ccccc1,3.4
CCOC(=O)c1sc(SCc2cccc(Cl)c2)c(S(=O)(=O)C(C)C)c1-n1cccc1,n
COc1ccc(OC)c(C2Oc3c(OC)cccc3C3CC(c4ccccc4O)=NN32)c1 (centres undefined),n
COc1ccc(Cn2nc3n(c2=O)-c2ccccc2OC3)cc1,n
CN(C)C(=S)Cc1ccc(Cl)cc1,n
Nc1ncn(C2O[C@H](CO)[C@@H](O)[C@H]2O)c(=O)n1 (some centres undefined),n
CC(C)(C)n1cnc2cc(NCc3ccco3)ccc21,n
CCCCC(C)n1[nH]c(=O)c2c(C)cc(=O)[nH]c21 (centres undefined),n
CCCCC1C(=O)N(c2ccccc2)N(c2ccccc2)C1=O,n
COc1nc(N(C)S(=O)(=O)c2ccc(C)cc2)nc(C)c1Br,n
CC(C)(C)c1ccc(N2C(=O)CC(C/C=C/c3ccccc3)C2=O)cc1 (centres undefined),4.65
C/C(=N\NC(N)=O)c1ccccc1OCC(=O)O,n
CCOC(=O)C1=NOC2C(=O)N(c3ccc(OC)cc3)C(=O)C12 (centres undefined),n
Cc1cc(C)nc(N2N=C(C(C)C)CC2=O)n1,n
Cc1cc2nc(-c3cccc(N)c3C)oc2cc1C,3
O=C(Oc1cccc2c1CCC2=O)c1ccccc1,n
O=C(O)CCC(=O)c1ccc(Cl)cc1,n
SMILES,Dicer processing
CCSCCOC(=O)C1=C(C)NC2=C(C(=O)CC(c3ccccc3)C2)C1c1ccccc1F (centres undefined),4
O=C(Oc1ccc(OC(=O)c2ccco2)c(Cl)c1)c1ccco1,7.37
Ic1ccc2[nH]ccc2c1,n
O=C(CSc1nc2ccccc2nc1N1CCCC1)N1CCCC1,n
Cc1cc(C)nc(Nc2n[nH]c(-c3ccncc3)n2)n1,n
CCCCc1c(O)nc(SCCN(C)C)n(-c2ccccc2)c1=O,n
Brc1ccc2c(c1)C1CC(c3ccccc3)=NN1C(c1cccnc1)O2 (centres undefined),n
Cc1cccc(C)c1OCCn1cncn1,3.3
O=C(OCc1ccc(Cl)cc1)c1cnc(Nc2ccc(F)cc2)nc1C(F)(F)F,n
C=CCN(CC=C)S(=O)(=O)c1ccc(C(=O)Nc2nc3c(s2)CCC3)cc1,n
Cc1oc2ccc(NS(=O)(=O)c3ccc(Cl)cc3)cc2c1C(=O)OC(C)C,n
OCc1nc2ccccc2n1Cc1ccccc1Cl,n
Cc1nnc(N2C(=O)C(O)=C(C(=O)c3cccs3)C2c2ccc(C(C)C)cc2)s1 (centres undefined),n
O=C1c2ccccc2-c2nc3ncnn3c(-c3ccccc3Cl)c21,n
S=C(Nc1ccc(C2CCCCC2)cc1)N1CCSCC1,n
CCOC(=O)N1CCC(N/C=C(\C#N)S(=O)(=O)c2ccc(Cl)cc2)CC1,n
CCCCCCCC/C=C\CCCCCCCC(=O)NCCc1ccc(O)c(O)c1,n
CCOC(=O)CNC(=O)c1ccc(Cl)cc1,n
CC1(C)CC(=O)C2=C(C1)Nc1ccccc1NC2c1ccc(O)c(O)c1 (centres undefined),n
CN(NC1OC(=O)c2ccccc21)c1ccc(Cl)cc1[N+](=O)[O-] (centres undefined),n
COc1nc(Nc2ccccc2)nc(OC)n1,n
CC(C)n1cnc2cc(NCc3ccco3)ccc21,n
CC1(C)Cc2c(C#N)c(SCCOc3ccccc3)nc(N3CCOCC3)c2CO1,n
CCOc1ccc2nc(SC3CC(=O)N(c4cccc(OC)c4)C3=O)sc2c1 (centres undefined),n
O=C(CNc1ccc2c(c1)OCCCO2)c1cc2cc(Cl)ccc2o1,n
O=C(Nc1ccccc1)Oc1cccc(F)c1OC(=O)Nc1ccccc1,3.4
O=C(c1ccncc1)N(c1ccc2oc(=O)sc2c1)S(=O)(=O)c1ccc(Cl)cc1,n
O=C(CSc1nc(-c2ccco2)cc(C(F)(F)F)n1)N1CCN(c2cccc(Cl)c2)CC1,n
Cc1ccc(C(O)(c2ccccc2)c2nccn2C)cc1 (centres undefined),n
Cc1ccc2nc(C)c3c(c2c1)N(c1ccc(F)cc1)CC3,n
